Compound activity from PubChem BioAssay.
A selection: hits, their analogues and other compounds. The true share with any hit is near 4.1%.
PfM18AAP inh = blocks P. falciparum M18 aspartyl aminopeptidase | inhibition, % at 7.35 µM | 1.2% of 290,000 active | recombinant PfM18AAP, H-Glu-NHMec fluorogenic cleavage;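 active = inhibition above the campaign mean inhibition over all tested compounds plus 3 SD, cut at about 28% in these data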
PolyA inh = inhibitors of polyadenylation in S. cerevisiae. 0.02% of 300,000 active. AID 1875. S. cerevisiae SKY197-pL101 polyadenylation reporter, beta-gal luminescence; efflux-impaired pdr1/pdr3 knockout yeast; score 100 = 6 SD above DMSO. activity score, % at 12 µM;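 active = lowest replicate activity score at least 50, where 100 means six control SD above control mean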;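 also: yeast exposed to compound for 9 h at 30 °C; higher score means more reporter readthrough which indicates perturbed polyadenylation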
CaV13 ICDI inh = Primary screen for inhibitors of IQ motif and Ca2+-dependent inactivation inhibitor domain binding in CACNA1D, Förster resonance energy transfer in living cells, …; 0.098% of 340,000 active; AID 743397; inhibition, % at 12.3 µM; HEK cells, CFP/YFP FRET ICDI-IQ, plate reader, 10 min; percent FRET-ratio fall versus neutral wells;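 active = mean replicate inhibition of at least 30% and at least 1% of replicates passing that level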
IDE cell inh = inhibitors of human insulin-degrading enzyme in cells. P14735. HEK cells, FAbetaB cleavage, fluorescence polarization. inhibition, % at 5.59 µM. 0.41% of 320,000 active;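 active = percent inhibition above the average of all tested compounds plus 3 SD, set per screening campaign, cut at about 16% in these data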;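 also: IDE supplied by intact live HEK cells; FP after avidin binding of uncleaved biotin substrate so inhibition keeps polarization high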
ALR inh = inhibitors of human sulfhydryl oxidase ALR; purified ALR, DTT oxidation, H2O2 HRP-luminol luminescence; inhibition, % (concentration not given with the values); 3.8% of 290,000 active; AID 485317;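 active = mean replicate inhibition above about 79%, with every replicate also reaching it, limit read from the data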
IDE cell activ = activators of human insulin-degrading enzyme in cells | AID 493087 | activation, % at 5.96 µM | P14735 | HEK cells, FAbeta-B cleavage, fluorescence polarization; 0% vehicle, 100% cell-free pure enzyme wells | 0.073% of 340,000 active;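 active = activation above the mean of all tested compounds plus 3 SD, set per screening campaign, cut at about 17% in these data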
Large screens that a line does not name were inactive.

Cc1ccc(CNC(=O)CN2C(=O)NC(C)(c3ccccc3Cl)C2=O)cc1 (centres undefined)	none
CCC(=O)N1CCN=C1SCc1c(F)cccc1Cl	ALR inh 99
CC(=O)Nc1cccc(NC(=O)CSc2nnnn2Cc2ccccc2)c1	ALR inh 99
O=c1[nH][nH]c2c1C(C1CCCCC1)OC(C1CCCCC1)C2 (centres undefined)	none (no result: PfM18AAP inh, PolyA inh, IDE cell inh, ALR inh, IDE cell activ)
N=c1c(S(=O)(=O)c2ccccc2)cc2c(=O)n3ccccc3nc2n1CCN1CCOCC1	none (no result: PolyA inh, CaV13 ICDI inh, IDE cell inh, ALR inh, IDE cell activ)
O=[N+]([O-])c1cccc(Cl)c1NCCNS(=O)(=O)c1ccccc1	none
Cn1c(CNC(=O)c2cccs2)n[nH]c1=S	none
Cc1ccc(S(=O)(=O)/N=C(/c2ccc(F)cc2)N(C)C)cc1	none
Cc1ccc(C2C(C#N)=C(N)Oc3n[nH]c(-c4cccs4)c32)cc1 (centres undefined)	none
C=CC[C@]1(c2ccccc2)C(=O)N2C[C@H]3CON(C)[C@H]3C[C@H]2c2ccccc21	none (no result: PfM18AAP inh, PolyA inh, IDE cell inh, ALR inh, IDE cell activ)
CC(C)OCCCNC(=O)C1CCC(=O)N1C(C)C (centres undefined)	none (no result: CaV13 ICDI inh)
C/C(=N/Nc1nc(C)cc(-c2ccccc2)n1)c1ccco1	none
CCOc1ccc(N/C(=C(/C(Cl)=C(Cl)Cl)[N+](=O)[O-])n2cncn2)cc1	PfM18AAP inh 78 (no result: CaV13 ICDI inh, IDE cell activ)
O=S(=O)(O)c1cccc2cccc(Nc3ccccc3)c12	ALR inh 98.7 (no result: PfM18AAP inh)
CN1C/C(=C/c2ccncc2)C(=O)/C(=C/c2ccncc2)C1	none
S=C(N/N=C/c1ccc(Cl)cc1)N1CCOCC1	PfM18AAP inh 30
O=C(NCc1cccc(C(F)(F)F)c1)c1ccc2c(c1)OCO2	none (no result: IDE cell inh, ALR inh)
COc1ccc(C(=O)Nc2ccc(N3CCCCCC3)cc2)cc1S(=O)(=O)N1CCOCC1	ALR inh 97.7 (no result: PfM18AAP inh, PolyA inh)
CN1c2ccc([N+](=O)[O-])cc2N(C)C1(C)c1ccccc1 (centres undefined)	ALR inh 99 (no result: IDE cell inh)
O=C(COC(=O)CSCC(=O)N1CCCCC1)Nc1ccc(Cl)cc1	ALR inh 88.9 (no result: CaV13 ICDI inh)
COc1cc(/C=N/NC(=O)/C(=C\c2ccc([N+](=O)[O-])cc2)NC(=O)c2ccccc2)cc(OC)c1O	PfM18AAP inh 29
CCCCc1ccc(NC(=S)N2CCN(C(=O)c3ccco3)CC2)cc1	none (no result: CaV13 ICDI inh, IDE cell inh)
CCc1ccccc1N/N=C(/C)c1c(O)cc(C)oc1=O	ALR inh 98
Cc1cc(NC(=O)C(C)SCC(=O)Nc2nc3c(F)cc(F)cc3s2)no1 (centres undefined)	none (no result: PfM18AAP inh, PolyA inh, ALR inh)
CCc1ccc(NC(=O)N(CCCN2CCOCC2)Cc2cccs2)cc1	none
Cc1[nH]n(C(N)=S)c(=O)c1N=Nc1cccc([N+](=O)[O-])c1C	ALR inh 97.9 (no result: CaV13 ICDI inh)
CC1CCN(C(=O)C(=O)c2cn(CC(=O)N3CCCC3)c3ccccc23)CC1	none (no result: CaV13 ICDI inh)
CCN(CC)CCn1c2c(c(SCC(=O)Nc3nc(C)cs3)nc1=O)CCC2	ALR inh 99 (no result: PfM18AAP inh, CaV13 ICDI inh)
N#C/C(=C\c1c[nH]c2ccccc12)C(=O)NC1CCCC1	ALR inh 96.3
COc1ccc(-c2ccc(CCC(=O)O)n2NC(=O)c2ccc(O)cc2)cc1	ALR inh 97.5
Cc1occc1C(=O)NNS(=O)(=O)c1ccc([N+](=O)[O-])cc1	none (no result: ALR inh)
Cc1nc2c(OCc3ccc(C(F)(F)F)cc3)cccn2c1N(C)CC1CC1	none (no result: PfM18AAP inh, PolyA inh, IDE cell inh, ALR inh, IDE cell activ)
O=C(NC1CCCCC1)C1c2ccccc2OCC(=O)N1C1CC1 (centres undefined)	none (no result: PfM18AAP inh, PolyA inh, IDE cell inh, ALR inh, IDE cell activ)
N#C/C(=C/c1cccnc1)c1ccccc1	none
COCCn1nnnc1C(C(C)C)N1CCCC(C)C1 (centres undefined)	none
CC(C)OCCCn1c(=NC(=O)c2ccncc2)c(C#N)cc2c(=O)n3ccccc3nc21	ALR inh 97
CCO[C@H]1OC(C(=O)Nc2ccccc2)=C[C@@H](c2ccc(C(F)(F)F)cc2)[C@@H]1CCCO	none
O=C(ONc1ccc(N=NC(=O)c2ccccc2O)cc1)c1ccccc1	ALR inh 97.8
CN(C)CCSc1nc(N)c2c3c(sc2n1)CN(C)CC3	ALR inh 98.7
COc1ccc(NC(=O)CSc2nnc(CCC(=O)O)c(=O)n2N)cc1	ALR inh 98
COc1ccc([N+](=O)[O-])c(S(=O)(=O)c2ccccc2)n1	ALR inh 97 (no result: IDE cell activ)
